An excerpt weighted towards active compounds, which were near 3.8% of everything screened.
PLK1 PBD block = qHTS for Inhibitors of PLK1-PDB (polo-like kinase 1 - polo-box domain): Primary Screen; Plk1 PBD binding of FITC phosphopeptide, fluorescence polarization; Potency, µM, for the others: max response, negative = inhibition, actives largely listed as inhibitors; 360,000 tested, 2.8% active; AID 720504, 2013; note: potency is the fitted concentration of half-maximal effect; series mostly up to about 57 µM; % is set by controls: 0 for no effect and ±100 for the full control effect; nearly all actives have a fitted effect of over 65% in size
hERG WT inh = qHTS for Inhibitors of KCHN2 3.1: Wildtype qHTS; 340,000 tested, 0.37% active; Voltage-gated inwardly rectifying potassium channel KCNH2 (Homo sapiens), Q12809; AID 720551, 2013; U2OS, BacMam KCNH2, thallium flux FluxOr; active compounds read low; activity change, % at 1.84 µM;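 active = maximum activity change below -70%; inconclusive = maximum activity change between -70% and -50%; inactive = maximum activity change above -50%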; note: % is set by controls: 0 for no effect and ±100 for the full control effect
Target sequence (Q12809 whole entry, looked up): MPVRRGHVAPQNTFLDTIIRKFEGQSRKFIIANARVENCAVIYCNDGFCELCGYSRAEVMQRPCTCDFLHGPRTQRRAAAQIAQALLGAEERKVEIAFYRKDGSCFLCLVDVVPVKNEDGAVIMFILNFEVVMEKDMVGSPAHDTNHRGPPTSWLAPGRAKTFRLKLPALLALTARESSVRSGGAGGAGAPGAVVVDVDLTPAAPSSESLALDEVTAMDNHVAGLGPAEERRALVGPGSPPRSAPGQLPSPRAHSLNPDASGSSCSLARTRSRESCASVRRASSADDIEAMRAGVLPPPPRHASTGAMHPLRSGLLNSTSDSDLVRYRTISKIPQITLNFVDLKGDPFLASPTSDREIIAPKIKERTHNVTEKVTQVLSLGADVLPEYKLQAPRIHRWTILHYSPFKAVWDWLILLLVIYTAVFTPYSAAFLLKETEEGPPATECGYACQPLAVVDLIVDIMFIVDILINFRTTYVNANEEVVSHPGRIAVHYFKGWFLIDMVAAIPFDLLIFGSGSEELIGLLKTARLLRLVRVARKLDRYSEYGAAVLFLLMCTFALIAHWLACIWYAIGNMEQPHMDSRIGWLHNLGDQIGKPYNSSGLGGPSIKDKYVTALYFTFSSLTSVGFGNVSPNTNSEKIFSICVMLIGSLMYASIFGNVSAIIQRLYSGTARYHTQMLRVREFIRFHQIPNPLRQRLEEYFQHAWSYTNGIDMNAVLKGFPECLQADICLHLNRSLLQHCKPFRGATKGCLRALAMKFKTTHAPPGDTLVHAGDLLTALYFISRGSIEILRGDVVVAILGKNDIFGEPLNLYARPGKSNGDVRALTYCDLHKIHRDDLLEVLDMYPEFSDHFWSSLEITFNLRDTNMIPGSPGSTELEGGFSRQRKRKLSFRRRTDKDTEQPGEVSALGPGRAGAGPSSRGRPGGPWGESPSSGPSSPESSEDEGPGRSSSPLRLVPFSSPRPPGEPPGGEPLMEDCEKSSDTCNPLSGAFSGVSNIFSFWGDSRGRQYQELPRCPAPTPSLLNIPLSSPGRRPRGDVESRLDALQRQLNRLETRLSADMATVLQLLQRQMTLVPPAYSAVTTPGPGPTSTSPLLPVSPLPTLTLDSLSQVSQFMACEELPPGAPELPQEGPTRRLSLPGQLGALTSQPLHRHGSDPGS
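U2OS cells transduced with wild-type KCNH2 virus are loaded with FluxOr dye for 45 min, and thallium flux is measured in kinetic reads before and after stimulation buffer. Rate constants are normalized to DMSO controls.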
VDR inhibitor = Inhibitors of the vitamin D receptor (VDR): qHTS; Potency, µM, for inactives: max response, negative = inhibition, usual class: inhibitors; VDR-SRC2-3 peptide fluorescence polarization, 2 h; 400,000 tested, 0.93% active; AID 504847, 2011; Vitamin D3 receptor (Homo sapiens), P11473; note: potency is the fitted concentration of half-maximal effect; % is set by controls: 0 for no effect and ±100 for the full control effect
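The screen uses fluorescence polarization to detect compounds that interfere with recruitment of the SRC2-3 coactivator peptide to VDR; plates are read after 2 h at room temperature.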
KCNH2 3.1 inh = qHTS for Inhibitors of KCHN2 3.1: Mutant qHTS | Potassium voltage-gated channel subfamily H member 2, brain isoform KCNH2 3.1 (human) | activity change, % (tested at about 1.8 µM) | U2OS KCNH2 3.1, thallium flux FluxOr; active compounds read low | 340,000 tested, 0.95% active;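 active = maximum activity change below -70%; inconclusive = maximum activity change from -70% to -50%; inactive = maximum activity change above -50%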;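 note: thallium influx rate constant from kinetic fluorescence after stimulation buffer; % is set by controls: 0 for no effect and ±100 for the full control effect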
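Channel expression came from 3.1 mutant virus (1.77 x 10^8 /mL) applied to suspended U2OS cells for 4 h. Flux was tracked with FluxOr dye plus Red40 quencher, and kinetic rate constants normalized to controls.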
CBFb RUNX1 block = qHTS Assay for Compounds Blocking the Interaction Between CBF-beta and RUNX1 for the Treatment of Acute Myeloid Leukemia. 230,000 tested, under 10 active. AID 1477, 2009. Runt-related transcription factor 1 (Homo sapiens) + Core-binding factor subunit beta …. AlphaScreen CBFb-His/RUNX1-biotin binding, biochemical. Potency, µM (series often up to 59.8 µM), for inactives: top-dose activity, negative = inhibition, usual class: inhibitors; note: % of control where 0% means no effect
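His-tagged CBF-beta and biotinylated RUNX1 (30 nM each) were premixed 20 min at room temperature, exposed to compound for 15 min, then given nickel-chelate and streptavidin AlphaScreen beads (50 ng each). After 90 min, AlphaScreen signal was read.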
MBNL1-CUG inh = qHTS Assay for Inhibitors of MBNL1-poly(CUG) RNA binding; Potency, µM (titrated, usually from 57.5 µM), for inactives: top-dose activity change, negative = inhibition, most hits filed as inhibitors; Muscleblind-like protein 1 (Homo sapiens), Q9NR56; TR-FRET MBNL1-His/biotin-(CUG)12 binding, 665/545 ratio; AID 2675, 2010; 280,000 tested, 0.036% active; active = well fitted inhibition curve with a large enough effect in the signal ratio, with a control signal flat, not every such curve was filed as active; inconclusive = small, poorly fitted or top-dose-only effect, or effect the other way, or a change in a side signal; inactive = no such curve, though single readings can be large or run the other way; the % refers to the signal ratio; note: potency is the fitted concentration of half-maximal effect; % is set by controls: 0 for no effect and ±100 for the full control effect
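TR-FRET between His-tagged MBNL1 and biotin-(CUG)12 RNA, detected with Tb anti-His antibody (0.055 ng/ul) and streptavidin-XL665 (5 nM), 60 min at room temperature. Compounds titrated 92 nM to 58 uM; 665/545 nm ratio normalized to buffer and complex controls.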
Starred values were filed as active, the others as inactive; ? = inconclusive; / = no result shown; + = active, no number. Unless noted, calls come from the whole dose curve; as a rule, active = well fitted curve in the direction sought with a large enough effect; inconclusive = small, poorly fitted or top-dose-only effect, or another doubt; inactive = no such curve, though single readings can be large; an effect the other way counts as inactive or inconclusive.

SMILES	PLK1 PBD block	hERG WT inh	VDR inhibitor	KCNH2 3.1 inh	CBFb RUNX1 block	MBNL1-CUG inh
CCC(CC)c1nnc(NC(=O)CCS(=O)(=O)Cc2ccccc2)s1	24µM*	-8	-6%	10	/	-3%
Cc1cc(C)cc(N(C(=O)CNC(=O)c2ccco2)C(C(=O)NC2CCCC2)c2ccncc2)c1 (stereo unspecified)	30µM*	-7	?	-13	/	2%
CSc1ccccc1NC(=O)COc1ccc(Cl)cc1C	-17%	1	0%	-2	20%	8%
COc1cc(/C=C/[N+](=O)[O-])ccc1OCc1cccc(C(=O)O)c1	6µM*	13	20µM*	5	/	-9%
CCCn1c(SCC(=O)Nc2cc(S(=O)(=O)N3CCOCC3)ccc2OC)n[nH]c1=O	30µM*	-2	13%	-27	15%	/
COc1ccc(-c2cc(C3CCN(Cc4ccc([N+](=O)[O-])cc4)CC3)[nH]n2)cc1	-13%	-87*	20%	-112*	-10%	/
O=C(O)CCn1c(=O)c2cccn2c2cccnc21	/	/	13%	/	/	/
N#CC1(Cc2ccccc2)c2ccccc2C=CN1C(=O)c1ccccc1 (stereo unspecified)	1%	5	9%	6	-1%	0%
COc1ccccc1CCNC(=O)C1CCC(=O)N(Cc2ccccc2OC)C1 (stereo unspecified)	-9%	6	-22%	2	/	-5%
COC(=O)c1c(-c2ccc(C)cc2)csc1NC(=O)c1c(-c2ccccc2)noc1C	/	/	/	/	5%	58%
CCCN1CNc2c(c(=O)[nH]c(=O)n2CCc2ccc(OC)c(OC)c2)C1	/	/	-11%	/	/	/
N#Cc1cccc(NC(=O)Cn2cnc(S(=O)(=O)N3CCOCC3)c2)c1	9.5µM*	0	?	2	/	-10%
CC(=O)Oc1ccccc1C1C[C@]2(C)CC(=O)NC2N1C(C)=O (stereo partly specified)	-8%	2	7%	-107*	18%	-3%
COc1ccc2[nH]c3c(c(=O)c2c1)CCCC3	-1%	/	/	/	/	/
Cc1ccc(S(=O)(=O)N2[C@@H](c3cccc(Cl)c3)C(C(=O)O)=CC[C@H]2c2ccc(C(C)C)cc2)cc1	21µM*	/	-21%	/	/	/
C=C(C)COc1ccc2c(CC)cc(=O)oc2c1	13µM*	/	?	0	-4%	-11%
O=c1ccc2cc3c4c(c2o1)CCCN4CCC3	17µM*	-1	2%	8	8%	?
Cc1ccc(Nc2nc(-c3sc(N)nc3C)cs2)cc1	?	4	79µM*	12	/	?
O=C(O)C1Nc2ccc(Br)cc2C2C=CCC12 (stereo unspecified)	5.3µM*	2	?	8	/	37%
C#CCOc1ccc(/C=C2/C(=O)N(c3ccc(S(N)(=O)=O)cc3)N=C2C)cc1OC	1.2µM*	15	/	3	/	/
CCSC1=C(C#N)C(c2ccc(C)o2)CC(=O)N1 (stereo unspecified)	-5%	-2	-26%	-4	1%	0%
Cc1cc(C)cc(C(=O)NN2CCN(C)CC2)c1	12µM*	0	?	5	-8%	-10%
CN1CCN(c2oc(/C=C/c3ccc(F)cc3)nc2C#N)CC1	/	/	12%	/	/	/
O=C(CSc1nnnn1-c1ccc(O)cc1)Nc1ccc(N2CCOCC2)c(Cl)c1	0%	-4	-11%	12	4%	-2%
CCC(c1nnc(SCCNCCO)n1CCN1CCOCC1)N(C)C (stereo unspecified)	-7%	-6	19%	-177*	-2%	-6%
SMILES	PLK1 PBD block	hERG WT inh	VDR inhibitor	KCNH2 3.1 inh	CBFb RUNX1 block	MBNL1-CUG inh
CC(C)Cn1nnnc1S(=O)(=O)CC#N	/	/	7%	/	-1%	/
Cc1cc(=O)[nH]c(N/N=C/c2ccccn2)n1	1%	9	4%	2	2%	/
O=C1N/C(=N\S(=O)(=O)c2ccccc2)S/C1=C\c1cc([N+](=O)[O-])ccc1O	27%	-2	?	15	/	19%
COC(=O)C#CC(=O)OC	/	/	1%	/	-2%	/
CCCC12CN3CC(C)(CN(C1)C3c1ccco1)C2=O (stereo unspecified)	19µM*	8	?	-1	-2%	-12%
Cc1ccccc1NS(=O)(=O)c1ccc2[nH]cc(C(=O)NC(C)c3ccccc3)c(=O)c2c1 (stereo unspecified)	/	/	20%	/	/	/
CC(C)CCC(CCN1CCOCC1)c1ccc2c(c1)OCO2 (stereo unspecified)	1%	-115*	-8%	-111*	6%	-2%
Cc1ccc(S(=O)(=O)N2CCC(n3c(C)nc4cccnc43)CC2)c(C)c1	/	/	9%	/	/	/
O=C(NC(=S)Nn1cnnc1)c1ccccc1Br	30µM*	-6	?	1	14%	-1%
CC(C)CC(=O)N1c2nc(C(C)C)nn2C2(CCCCC2)[C@@H]2CCCC[C@@H]21	/	/	11%	/	/	/
CC(=O)Oc1ccccc1C(=O)C=Cc1cccc([N+](=O)[O-])c1	?	11	22µM*	-4	/	/
COc1cccc(-n2c(N)c(-c3nc4ccccc4[nH]3)sc2=S)c1	27µM*	-7	4%	-2	-19%	11%
CCc1nn(CC(=O)N2CCN(c3cccc(Cl)c3)CC2)c(=O)c2cc3sccc3n12	/	/	5%	/	/	/
CC(=O)C1=C(C)N(Cc2ccco2)C(=O)N[C@@H]1c1ccccc1	/	/	-9%	/	1%	/
CCCC(C)NC(=O)/C=C/c1cccc([N+](=O)[O-])c1 (stereo unspecified)	0%	-1	17%	-10	18%	?
CC1CN(C(=O)Nc2cccc(C(F)(F)F)c2)CC(C)O1 (stereo unspecified)	-12%	/	6%	-10	1%	-3%
CCOC(=O)c1cc(-c2ccccc2)n(-c2cccc(C(=O)Nc3ccc(F)c(F)c3)c2)c1C	/	/	7%	/	/	/
COc1ccccc1NC(=O)/C=C/c1cc([N+](=O)[O-])ccc1OC(F)F	-22%	-15	-9%	-3	10%	5%

From PubChem
